# In PubChem BioAssay AID485297 (National Center for Advancing Translational Sciences (NCATS), 2010):
# About 9,100 (2.8%) of roughly 320,000 compounds were called active. Where a call stands in place of a potency, no number is given. Roughly 3% stayed inconclusive and do not appear here. Calls follow the shape of the dose curve; as a rule, active = well fitted activation curve with a large enough effect; inconclusive = small, poorly fitted or top-dose-only effect; inactive = no such curve, though single readings can be large or run the other way. This excerpt belongs to a sample that is enriched for actives.
# Assay: qHTS Assay for Rab9 Promoter Activators; also: nearly all actives have a fitted effect of over 60% in size
# Settings: Huh7 Rab9 promoter-luciferase reporter, luminescence, 24 h; series mostly up to 9.22 µM
# In short: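 Promoter activation is measured as luciferase luminescence in Huh7 cells stably transfected with a Rab9 promoter–luciferase construct, following 24 h compound exposure at 37 °C and 10 min reagent incubation at ambient temperature.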
# Potency is read from the fitted curve at half-maximal effect.
row,Structure (SMILES),Potency
1,Cc1ccc(C(=O)Oc2coc(CSc3nnc(NC(=O)c4cccs4)s3)cc2=O)cc1C,inactive
2,N#Cc1c(NC(=O)C2CCCO2)sc2c1CCCCC2 (centres undefined),2240 nM (active)
3,O=C(c1cc(-c2ccc(O)cc2)on1)N1CCOCC1,1120 nM (active)
4,COC(=O)c1ccc(-c2c(-c3ccccc3)ncc3cc(OC)c(OC)cc23)cc1,inactive
5,Cn1c(CC(=O)Nc2ccccc2)nnc1SCC(=O)c1ccccc1,inactive
6,O=S(=O)(NCCCN1CCOCC1)c1ccc(F)c(Cl)c1,inactive
7,CCC(C(=O)N1CCN(S(=O)(=O)c2sc(C(=O)O)c(C)c2C(=O)O)CC1)c1ccccc1 (centres undefined),inactive
8,COc1ccc(NC(=O)CSc2nc3ccccc3c(=O)n2C)cc1,inactive
9,O=C(/C=C/c1ccc2c(c1)OCO2)NCc1cn2cc(Cl)ccc2n1,inactive
10,Cc1ccc(OCc2nc3ccccc3n2C)cc1,1780 nM (active)
11,CN(C)/C=C/C(=O)c1ccccc1F,inactive
12,CN(C)S(=O)(=O)c1cccc(NC(=S)N/N=C/C(=O)c2ccccc2)c1,inactive
13,CCOC(=O)N1CCN(C(=O)COC(=O)c2cccc(S(C)(=O)=O)c2)CC1,inactive
14,CC(C)(C)OC(=O)Nc1ccc([C@@H](NC(=O)OC(C)(C)C)C(=O)OC(C)(C)C)cc1,inactive
15,C/C(=N\NC(=O)C(N)=O)c1ccc2c(c1)OCCO2,inactive
16,CC(=O)NCCc1nc2cc(NC(=O)c3ccccc3)ccc2n1C,3550 nM (active)
17,Cc1ccc(NC(=O)c2c(NC(=O)CCC(=O)O)sc3c2CCCCC3)cc1,inactive
18,CC1(C)CC(=O)C=C(c2cccc3c2Oc2ccccc2S3)C1,inactive
19,COc1ccc(S(=O)(=O)N2CCOCC2)cc1C(=O)Nc1nc2ccccc2s1,inactive
20,CC(=NCc1ccco1)c1c(C(F)(F)F)[nH]n(-c2nc3ccccc3s2)c1=O,2000 nM (active)
21,CC(=O)c1sc(N/N=C\c2ccc(C)cc2)nc1C,2000 nM (active)
22,CC(NC(=O)c1ccco1)C(=O)Nc1nc(-c2ccccn2)cs1 (centres undefined),inactive

row,Structure (SMILES),Potency
1,CC1(C(=O)OCC(=O)Nc2ncc(Cl)cc2Cl)CC1(Cl)Cl (centres undefined),inactive
2,COc1ccc(CN(Cc2ccco2)S(=O)(=O)c2ccc(S(=O)(=O)N3CCCC3)cc2)cc1,inactive
3,CCCCN(C(=O)c1ccc2ccccc2c1)c1c(N)n(CCCC)c(=O)[nH]c1=O,inactive
4,CCCCN(C(=O)c1ccc(S(=O)(=O)N2CCOCC2)cc1)C1CCS(=O)(=O)C1 (centres undefined),inactive
5,CCc1ccc(Nc2nnc(SCC(=O)c3ccc4c(c3)NC(=O)CO4)s2)cc1,inactive
6,COc1cc2c(cc1OC)/C(=C/C(=O)c1ccc(NC(C)=O)cc1)NCC2,inactive
7,Cc1cccc(-c2oc3ccc(-c4ccc5c(c4)OCO5)cc3c2C#Cc2cncn2C)c1,inactive
8,CCOC(=O)CSc1nnc(-c2ccncc2)o1,inactive
9,CC(=O)Nc1ccc(NC(=O)CSc2nnnn2C2CCCCC2)cc1,inactive
10,COc1ccccc1/C=C1\SC(=O)N(CCC(=O)N(C)C2CCS(=O)(=O)C2)C1=O (centres undefined),inactive
11,CC(C)CNC(=O)C(=O)NCc1ccccc1,inactive
12,COc1ccc(Nc2ncc(F)c(N3CCOCC3)n2)cc1,891 nM (active)
13,CC(C)n1ncc2c(C(=O)Nc3ccc(CC#N)cc3)cc(C3CC3)nc21,inactive
14,CCC(=O)NC(=S)Nc1ccc(NC(=O)c2ccco2)c(Cl)c1,inactive
15,NS(=O)(=O)c1ccc(CNC(=O)c2cccc(S(=O)(=O)N3CCc4ccccc43)c2)cc1,inactive
16,O=C(Nc1ccccc1N1CCOCC1)c1csc2c1CCCC2,inactive
17,Cc1cccc(C(=O)O)c1[N+](=O)[O-],inactive
18,O=C(Nc1ccncc1)c1c(F)cccc1F,inactive
19,Cc1c([N+](=O)[O-])c(N)nn1C,inactive
20,CCCOc1ccc(C(=O)NCCc2ccccc2)cc1,447 nM (active)
21,Cc1c(NS(=O)(=O)c2cc(C(=O)NCCc3ccc(F)cc3)cc(Cl)c2Cl)c(=O)n(-c2ccccc2)n1C,inactive
22,CCOc1ccc(N2C(=O)CSC2=NC#N)cc1,inactive

row,Structure (SMILES),Potency
1,O=C(c1ccc(F)cc1)N1CCC(n2nnc3ccccc32)CC1,1120 nM (active)
2,O=C(NNC(=O)c1cc(S(=O)(=O)N2CCCCC2)ccc1Cl)c1ccccc1O,inactive
3,Cc1ccc(C)c(NC(=O)c2cc(-c3cc(C)cc(C)c3O)n[nH]2)c1,inactive
4,Cc1ccc(-c2nc(COC(=O)c3c(C)noc3C)cs2)cc1,3550 nM (active)
5,c1ccc(CN2CCC(N=C3NN=C(c4ccc5c(c4)OCCO5)CS3)CC2)cc1,inactive
6,CC(C)(C)OC(=O)NCCCCCNC(=O)c1[nH]cnc1C(=O)Nc1nccs1,inactive
7,Cc1cc(C#N)c(SCC(N)=O)nc1-c1ccc(F)cc1,inactive
8,O=C(NNC(=O)c1cccc(S(=O)(=O)Nc2ccc(Cl)cc2)c1)c1ccc(=O)[nH]c1,inactive
9,O=C1CCC(=O)N(c2ccccc2)N1,inactive
10,COc1ccccc1-n1nnnc1SCC(=O)NC(=O)Cc1ccccc1,inactive
11,CCCCc1ccc(NC(=S)N2CCCC(CO)C2)cc1 (centres undefined),2820 nM (active)
12,CCN(CC)CCN1C(=O)C(=O)/C(=C(/O)c2cnn(-c3ccccc3)c2C)C1c1cccs1 (centres undefined),2510 nM (active)
13,COc1cc(OC)cc(C(=O)NNC(=O)CCOc2ccccc2OC)c1,inactive
14,O=C(N/N=C/c1cccc([N+](=O)[O-])c1)C1CC(=O)N(c2ccc(Br)cc2)C1 (centres undefined),inactive
15,Cc1ccc(C(=O)Cn2cccn2)cc1,inactive
16,Cc1cccc(NC(=O)CN2CCN(CC(=O)NCC3(N4CCCCC4)CCCCC3)CC2)c1C,inactive
17,O=C(Oc1cccc(NC2=NS(=O)(=O)c3ccccc32)c1)c1ccncc1,inactive
18,CCn1nc(C(=O)NNC(=O)C2CSC3(C)CCC(=O)N23)c2ccccc2c1=O (centres undefined),inactive
19,Cc1ccccc1Nc1nc(N)nc(COC(=O)CCC(=O)c2ccc(F)cc2)n1,inactive
20,c1ccc(C2CCC(N3CCC(N4CCCCC4)CC3)CC2)cc1 (centres undefined),inactive
21,O=S(=O)([N-]c1nc2ccccc2nc1-[n+]1ccc(Cc2ccccc2)cc1)c1ccc(Br)s1,inactive
22,CCn1ccnc1CN(C)C(=O)c1cc(COc2ccc(-n3cncn3)cc2)on1,inactive

row,Structure (SMILES),Potency
1,COCCn1c(C)cc(C(=O)CSc2nnc(C3CC3)n2C2CC2)c1C,inactive
2,COc1cc(C(C)=O)ccc1OC(C)C(=O)Nc1ccc(S(=O)(=O)N2CCCC2)cc1 (centres undefined),inactive
3,CN(C)CCn1c(=S)[nH]c2ccc(Cl)cc2c1=O,inactive
4,COc1ccc2c(C)cc(SCC(=O)NCC3CCCO3)nc2c1 (centres undefined),inactive
5,COc1ccc(OC)c(/C=N/NC(=O)c2ccc[n+](CC(=O)c3ccccc3)c2)c1,inactive
6,O=C(Nc1ccc(Cl)cc1)/C(=C1\CCCN1)[N+](=O)[O-],2820 nM (active)
7,O=C(CSc1nc2ccccc2[nH]1)c1cccs1,2000 nM (active)
8,Cc1ccc(-n2nc3cc(C)c(NC(=O)c4cccnc4)cc3n2)cc1,3550 nM (active)
9,COc1ccc(C(=O)CSc2nc(C)cc(C)n2)cc1[N+](=O)[O-],inactive
10,Cc1ccc(OC(=O)c2c(C)nn(-c3ccccc3)c2C)cc1,3160 nM (active)
11,CC(=O)c1ccc(N2Cc3ccccc3C2)cc1,1780 nM (active)
12,COc1ccc(C(=O)OCC(=O)N2CC(=O)Nc3ccccc32)cc1Br,inactive
13,O=C(NCCc1ccccn1)c1nc(Cn2cc([N+](=O)[O-])cn2)no1,inactive
14,COc1cccc(-c2nnc(N(C)C(=O)c3ccno3)s2)c1,inactive
15,CC(=O)Nc1ccc(/C=N/NC(=O)c2cccs2)cc1,1260 nM (active)
16,N#Cc1nc(Cc2ccccc2)oc1NCCc1ccccc1,3160 nM (active)
17,O=C(c1ccc(N2CCOCC2)c([N+](=O)[O-])c1)N1CCN(S(=O)(=O)c2cccs2)CC1,inactive
18,COc1ccccc1-c1oc2ccccc2c1C#CCCCCO,inactive
19,CCOC(=O)c1sc(NC(=O)c2cc(S(=O)(=O)N3CCOCC3)ccc2C)nc1C,inactive
20,CCCCc1ccc(NC(=O)CN2C(=O)NC(Cc3ccccc3)C2=O)cc1 (centres undefined),inactive
21,COc1cc(/C=N/N2CCN(c3ccccc3)CC2)ccc1OC(C)=O,inactive
22,COc1ccc(OCc2n[nH]c(=S)n2N)cc1,inactive

row,Structure (SMILES),Potency
1,O=C1C=C(c2cccc(Cl)c2O)C[C@@H](c2ccc(F)cc2)C1,inactive
2,O=C(COC(=O)CNC(=O)C1CCCCC1)NCc1ccccc1,inactive
3,CN1CCN(c2ccc(NC(=O)c3cc(Cl)c4c(c3)OCCO4)cc2)CC1,inactive
4,O=C(CN1CCN(C2CCS(=O)(=O)C2)CC1)N1N=C(c2ccc(Cl)cc2)CC1c1ccco1 (centres undefined),inactive
5,COc1ccccc1-c1sc2ccccc2c1-c1ccc(Br)nc1,inactive
6,Cc1cc(C(=O)OCC(=O)Nc2ccccc2Cl)c(C)o1,inactive
7,Cc1ccc(NC(=O)c2cccs2)cc1S(=O)(=O)N(C)C,inactive
8,O=C(CN1CCN(c2ccccc2F)CC1)c1ccc2c(c1)OCO2,inactive
9,CC(C)CN(C(=O)CSc1ncnc2sccc12)C1CCS(=O)(=O)C1 (centres undefined),inactive
10,CC(C)c1ccc(NC(=O)COC(=O)c2ccc(CN3CCCC3=O)cc2)cc1,inactive
11,CCOC(=O)c1cn[nH]c1NC(=S)Nc1ccccc1,1120 nM (active)
12,CC(Oc1ccc(Br)cc1)C(=O)NC1CCCCCC1 (centres undefined),inactive
13,Nc1[nH][nH]c(=O)c1N=Nc1ccc2c(c1)OCO2,3550 nM (active)
14,C/C(=N\NC(=S)Nc1ccc(C)cc1)c1cc2ccccc2o1,inactive
15,Cc1ccc(-n2nc(C)c(C(=O)O)c2-n2cccc2)cc1,inactive
16,CC1CCCCN1S(=O)(=O)c1ccc(C(=O)Nc2nnc(-c3cccs3)o2)cc1 (centres undefined),inactive
17,CC(=O)c1cc(C#N)c(N2CC(C)OC(C)C2)nc1C (centres undefined),inactive
18,CCCCN(C(=O)C(CCSC)N1C(=O)c2ccccc2C1=O)c1c(N)n(CCC)c(=O)[nH]c1=O (centres undefined),inactive
19,O=C(CN1CCCCC1)Nc1ccccc1C(=O)NC1CC1,inactive
20,CS(=O)(=O)Nc1ccccc1C(=O)OCC(=O)NC1CC1,inactive
21,N#C/C(=C(/O)COC(=O)COc1ccc(Cl)cc1)c1nc2ccccc2[nH]1,inactive
